Hits are enriched below; roughly 7.2% of the tested compounds scored in any of these assays.
ALR inh – human ALR oxidase inhibition via reduced H2O2; purified ALR, DTT oxidation, H2O2 HRP-luminol luminescence; inhibition, % (no concentration beside the values); actives 3.8% (n = 290,000);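 active means mean replicate inhibition above about 79%, with every replicate also reaching it, limit read from the data; inconclusive means only one of the two criteria met; inactive means mean below limit and not every replicate reaching it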
Target sequence (P55789 whole entry, looked up): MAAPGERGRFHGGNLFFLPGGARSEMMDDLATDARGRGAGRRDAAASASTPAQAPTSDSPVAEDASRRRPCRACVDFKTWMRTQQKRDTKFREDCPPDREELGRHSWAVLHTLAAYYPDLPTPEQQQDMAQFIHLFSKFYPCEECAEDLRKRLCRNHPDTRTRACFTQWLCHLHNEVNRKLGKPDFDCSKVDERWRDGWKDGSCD
A1 inh – inhibitors of the anti-apoptotic protein A1, read as caspase activation; actives 0.066% (n = 330,000); caspase activation, % (no concentration beside the values); MEF A1-2A-BIM cells, Caspase-Glo 3/7 luminescence, 3 h; percent of clofoctol response, vehicle zero;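 active means over half of replicate activation scores above 10%, or exactly half above 10 with the replicate mean above 10; inconclusive means replicate mean below 10 yet half the replicates above 10; inactive means over half of replicates below 10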
VLA-4 inh – inhibition in a human VLA-4 binding assay; VLA-4 expressing cells, ligand binding flow cytometry; inhibition, % (about 7 µM as worked out from the volumes in the protocol); actives 0.2% (n = 330,000); in the data active means inhibition above about 50%
AHR activator – activators of human aryl hydrocarbon receptor. AHR-responsive luciferase reporter cells, luminescence. activation, % at 5 µM. actives 2.5% (n = 320,000); in the data active means activation above about 47%
Efflux pump mplx – antifungal efflux pump inhibition, Nile Red retention; AID 485275; inhibition, % at 10 µM; S. cerevisiae Candida pump triplex; actives 0.44% (n = 330,000);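 active means plate passing quality check with inhibition over a set limit, or well fluorescence over plate mean plus 4 SD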;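 further: Nile Red retained in pooled yeast measured as flow cytometry median fluorescence; higher means more Nile Red kept so more efflux inhibition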
Mot1-301 SUMO – inhibitors of SUMOylation pathway: yeast Mot1-301 growth rescue; growth rescue, % at 18.8 µM; AID 2716; S. cerevisiae Mot1-301 growth rescue, ATP luminescence, 38.5C; percent above DMSO median, 100 means doubled; actives 1% (n = 320,000);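 active means every valid replicate shows activation above 250% relative to neutral control wells; inactive means the rest, any valid replicate at or below 250%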
VLA-4 allo CP – confirmation of allosteric modulators of human VLA-4 integrin. inhibition, % at 6.7 µM. U937 cells, HUTS-21 LIBS mAb binding, flow cytometry; LDV ligand present at threefold Kd. actives 2% (n = 1,300). shares compounds with VLA-4 inh; in the data active means inhibition above about 40%
Each line names hits and unclear results; the compound was inactive in the other large screens (follow-up assays come after a bar, where shown); ! = repeats disagree.

COc1ccc(C2=Nn3c(nnc3-c3ccc(OC)cc3)SC2)cc1	VLA-4 inh 54 | VLA-4 allo CP inactive
C=C(C)CN(CC)C(=O)CN1C(=O)NC(C)(c2ccc3ccccc3c2)C1=O (stereo not given)	VLA-4 inh 50 | VLA-4 allo CP inactive
COc1cccc(N2CCN(C(=O)c3cccc(NC4=NC5CS(=O)(=O)CC5S4)c3)CC2)c1 (stereo not given)	ALR inh 100 | VLA-4 allo CP inactive
COc1ccc(Br)cc1S(=O)(=O)n1c([N+](=O)[O-])cnc1C	none | VLA-4 allo CP inactive
CCOC(=O)C1CCCN(C2CC(=O)N(c3cccc(C(F)(F)F)c3)C2=O)C1 (stereo not given)	none | VLA-4 allo CP inactive
N#Cc1cccc(NS(=O)(=O)c2ccccc2Cl)c1	none | VLA-4 allo CP inactive
Cc1ccc(C)c(/C=C2\CCn3c2nc2cc(C(=O)O)ccc2c3=O)c1	none (no result: ALR inh)
CC(C)NC(=O)Cn1cc(C(=O)C(=O)N2CCOCC2)c2ccccc21	none | VLA-4 allo CP inactive
CCCn1c(SCC(=O)NC)nc2sc3c(c2c1=O)CCC3	VLA-4 inh 57 | VLA-4 allo CP inactive
Cc1ccc(CNC(=O)C2CCCCN2S(=O)(=O)c2ccccc2)cc1 (stereo not given)	VLA-4 inh 55 | VLA-4 allo CP inactive
c1ccc(-c2ncnc3cc4n(c23)CCC4)cc1	VLA-4 inh 61 (no result: ALR inh) | VLA-4 allo CP inactive
O=C(CSc1nc2c(sc3ccccc32)c(=O)n1CCCN1CCCC1)NCC1CCCO1 (stereo not given)	none
COc1ccc2c(C)cc(SCC(=O)Nc3c(C)n(C)n(-c4ccccc4)c3=O)nc2c1	VLA-4 inh 94 | VLA-4 allo CP inactive
O=C(c1c(Cl)cccc1Cl)N1CCN(c2ncccn2)CC1	none
CCOc1ccc(CCNC(=O)CN2C(=O)CCSc3ccccc32)cc1	none
O=C(c1cc(-c2ccccn2)nc2c(Cl)cccc12)N1CCN(C(=O)C2CCCO2)CC1 (stereo not given)	none | VLA-4 allo CP inactive
CC1CCCCC12NC(=O)N(CC(=O)N1CCN(Cc3ccc(C#N)cc3)CC1)C2=O (stereo not given)	none (no result: ALR inh)
CC(C)NS(=O)(=O)c1ccc(NC(=O)C2CC3C=CC2C3)cc1 (stereo not given)	none
Nc1nc(=S)c2[nH]cnc2[nH]1	VLA-4 inh 57 | VLA-4 allo CP inactive
Cc1cc(O)cc(=O)n1Cc1ccccc1	none
Cc1ccc(C)c(N2CCN(C(=O)c3ccc(Cl)c(NC4=NC5CS(=O)(=O)CC5S4)c3)CC2)c1 (stereo not given)	none | VLA-4 allo CP inactive
Cc1ccc(NC(=O)CC2C(=O)N(Cc3ccccc3)C(=S)N2NC(=O)c2ccccc2)c(C)c1 (stereo not given)	none
Cc1cccc(N2CCN(C(=O)c3ccc(Cl)c(NC4=NC5CS(=O)(=O)CC5S4)c3)CC2C)c1 (stereo not given)	none | VLA-4 allo CP inactive
COc1cccc(-c2cc(C(=O)N3CCN(Cc4ccc5c(c4)OCO5)CC3)on2)c1	VLA-4 inh 55 | VLA-4 allo CP inactive
CNn1cnc2ccsc2c1=O	none
O=C(Cn1cc(C(=O)C2CC2)c2ccccc21)NC1CCCC1	VLA-4 inh 58 (no result: ALR inh) | VLA-4 allo CP inactive
CCc1cccc(C)c1NC(=O)CCCSc1nc2ccccc2s1	none (no result: ALR inh)
NC(=O)CSc1nc2ccccc2c(=O)n1Cc1ccco1	none
CCOc1ccc(C(=O)NCCC2=CCCCC2)cc1OCC	VLA-4 inh 52 | VLA-4 allo CP inactive
Cc1c(C(=O)Nc2ccc(C(F)(F)F)cc2)sc2ncn(CC(=O)N3CCN(c4ccccn4)CC3)c(=O)c12	none
Nc1cc(=O)[nH]c(SC/C=C/c2ccccc2)n1	none
COc1ccccc1N1CCN(C(=O)c2ccc3[nH]c(C)c(C)c3c2)CC1	VLA-4 inh 50 | VLA-4 allo CP inactive
COc1ccc(C(=O)NCc2cccnc2)cc1C(=O)NCc1cccnc1	VLA-4 inh 56 | VLA-4 allo CP inactive
O=C(c1c(F)cccc1F)N1CCN=C1SCc1ccccc1	none
Cc1ccc(C(=O)COC(=O)c2nc3nccc(C)n3n2)c(C)c1	none
CC(C)=N/N=c1\scc(C)n1Cc1ccco1	none
CCOC(=O)C1CCCN(C2CC(=O)N(c3ccc(C)c(C)c3)C2=O)C1 (stereo not given)	none | VLA-4 allo CP inactive
O=C(Cc1cccs1)N1CCN(S(=O)(=O)c2cc(Cl)ccc2Cl)CC1	none
CCCC[C@@H]1CNC(=O)C(=O)N1CCCc1cc(OC)c(OC)c(OC)c1	VLA-4 inh 58 (no result: ALR inh) | VLA-4 allo CP inactive
CCC(C)[C@H]1CNC(=O)C(=O)N1CCCc1cc(OC)c(OC)c(OC)c1 (stereo not given in full)	none | VLA-4 allo CP inactive
COC(=O)CS(=O)(=O)c1ccc(C)cc1	none
CCOC(=O)/C(=N\Nc1ncnc2ccccc12)c1ccc(C)cc1	none (no result: ALR inh)
Nc1nc(N)c2[nH]cnc2n1	none
Cc1ccc2c([N+](=O)[O-])c(C)ccc2n1	VLA-4 inh 51 (no result: ALR inh) | VLA-4 allo CP inactive
CCn1ncc(Br)c1C(=O)Nc1ccc(F)cc1F	none
c1ccc(C(Cc2nc(-c3cccnc3)no2)c2ccccc2)cc1	VLA-4 inh 92 | VLA-4 allo CP inactive
OCCOCCn1c(C(CO)Nc2nc(-c3cccc(Br)c3)cs2)nc2ccccc21 (stereo not given)	none (no result: ALR inh)
Cc1ccc(C)c(N2CCN(C(=O)Cc3ccc(NC4=NC5CS(=O)(=O)CC5S4)cc3)CC2)c1 (stereo not given)	VLA-4 inh 56 (no result: A1 inh) | VLA-4 allo CP inactive
COc1ccc(S(=O)(=O)NCC(=O)O)cc1C(=O)NC1CCCCC1	none | VLA-4 allo CP inactive
NCC(c1ccccc1)c1c[nH]c2ccccc12 (stereo not given)	none
Cc1ccc(NS(=O)(=O)c2ccc(-c3cnc(C4CC4)o3)cc2)c(C)c1	VLA-4 inh 55 | VLA-4 allo CP 47
COc1ccccc1CNC(=O)C1CC(c2ccccc2[N+](=O)[O-])=NO1 (stereo not given)	none
C/C(=N\NC(=O)c1ccccc1)c1ccc2c(c1)OCO2	VLA-4 inh 71 | VLA-4 allo CP inactive
Cc1cc(C)cc(-n2c(C)cc(/C=N/NC(=O)c3ccncc3)c2C)c1	none (no result: ALR inh)
COCCNC(=O)c1cn(CCOC)c(=O)c2c1c1ccccc1n2C	none
O=C(CNC(=O)c1ccco1)OCC(=O)c1ccc(Cl)cc1	none (no result: ALR inh)
COc1ccc(/C=N/NC(=O)c2ccoc2C)cc1OC	none (no result: ALR inh)
O=C(c1cc(-c2ccc(Br)cc2)nc2ccccc12)N1CCN(c2ccccc2O)CC1	none | VLA-4 allo CP inactive
Cc1ccc(C(=O)Nc2ccc(Cl)cn2)cc1	none
COC(=O)c1ccc(-n2c(C)cc(C(=O)CSc3ccc(NC(C)=O)cc3)c2C)cc1	ALR inh 91 | VLA-4 allo CP inactive
COc1ccccc1NS(=O)(=O)c1ccc(-c2cnc(C3CC3)o2)cc1	none
Cc1ccc(SCC(=O)Nc2ccc(-c3nc4ccccc4[nH]3)cc2)cc1	none
CC(=O)Nc1ccc(S(=O)(=O)NCC2CCC(C(=O)N3CCCCC3)CC2)cc1 (stereo not given)	none
